The results in this text go back to publication PMC8384837, “Expanding the binding specificity for RNA recognition by a PUF domain”.

Chain of PUM1 PUF domain R5-RFL (Q14671 828-1176 C1007R/R1008F/Q1011L): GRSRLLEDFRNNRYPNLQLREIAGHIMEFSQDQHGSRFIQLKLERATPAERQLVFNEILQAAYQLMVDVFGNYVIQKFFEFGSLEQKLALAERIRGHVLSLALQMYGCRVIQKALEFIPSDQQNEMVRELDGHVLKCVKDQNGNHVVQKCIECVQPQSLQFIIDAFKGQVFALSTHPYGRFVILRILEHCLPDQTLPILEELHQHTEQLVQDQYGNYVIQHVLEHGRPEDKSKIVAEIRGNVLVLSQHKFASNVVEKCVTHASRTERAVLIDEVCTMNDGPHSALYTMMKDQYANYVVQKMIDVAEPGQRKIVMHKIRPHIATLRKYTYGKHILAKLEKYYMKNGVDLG
Chain of PUM1 PUF domain R5-RYS (Q14671 828-1176 C1007R/R1008Y/Q1011S): as the sequence (Q14671 828-1176 C1007R/R1008F/Q1011L) above, with F181Y, L184S counted along it

One experiment concerns the target PUM1 PUF domain R5-RYS (Homo sapiens, UniProt Q14671 828-1176, C1007R;R1008Y;Q1011S). In words: yeast three-hybrid, YBZ-1, SC-Leu-His + 0.5 mM 3-AT, 4 days. Particulars: tags: N-Gal4 AD-HA kept; label: inside an RPR1-promoter hybrid RNA with tandem MS2 sites; ssRNA. Summed up: (§1)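 The interaction score is the logarithmic change in variant frequency from input to selection. It uses log2, with a pseudocount of 1 for absent variants, and frequencies came from PCR-amplified, Illumina-sequenced repeat regions. The libraries were Pumilio-1 PUF domains randomized at the three base-contacting residues per repeat, co-expressed with matching RNA elements in strain YBZ-1 (LexA–MS2 coat fusion, HIS3 reporter). Plating lasted four days on SC-Leu (input) or SC-Leu-His + 0.5 mM 3-AT (selection).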
On to “GGCUAGAACUAGUGGAUCCCCCGGCGCCCGGCGGCUCGAGCCCGGGUAAGUGUAAAUAGUCUGCAUGCCGCCGGGCGCCAUGCCUGCAGGUCGACUCUAGAAAACAUG”, for which the binding signal was 3.42 log2 enrichment (interaction score). Still for that read-out and setting: under “GGCUAGAACUAGUGGAUCCCCCGGCGCCCGGCGGCUCGAGCCCGGGUAAGUGUCAAUAGUCUGCAUGCCGCCGGGCGCCAUGCCUGCAGGUCGACUCUAGAAAACAUG” stands 5.4 log2 enrichment (interaction score); under “GGCUAGAACUAGUGGAUCCCCCGGCGCCCGGCGGCUCGAGCCCGGGUAAGUGUUAAUAGUCUGCAUGCCGCCGGGCGCCAUGCCUGCAGGUCGACUCUAGAAAACAUG”, 3.23 log2 enrichment (interaction score).

In the next experiment the target is PUM1 PUF domain R4-SPA (Homo sapiens, UniProt Q14671 828-1176, N971S;H972P;Q975A). The experiment is described as above. Particulars: tags: N-Gal4 AD-HA kept; label: inside an RPR1-promoter hybrid RNA with tandem MS2 sites; ssRNA. A digest of the protocol: as §1
Chain of PUM1 PUF domain R4-SPA (Q14671 828-1176 N971S/H972P/Q975A): as the sequence (Q14671 828-1176 C1007R/R1008F/Q1011L) above, with N144S, H145P, Q148A, R180C, F181R, L184Q counted along it
For the sequence “GGCUAGAACUAGUGGAUCCCCCGGCGCCCGGCGGCUCGAGCCCGGGUAAGUGUAUAUAGUCUGCAUGCCGCCGGGCGCCAUGCCUGCAGGUCGACUCUAGAAAACAUG”, the binding signal was 3.25 log2 enrichment (interaction score). On the same count and under the same terms, under “GGCUAGAACUAGUGGAUCCCCCGGCGCCCGGCGGCUCGAGCCCGGGUAAGUGUAAAUAGUCUGCAUGCCGCCGGGCGCCAUGCCUGCAGGUCGACUCUAGAAAACAUG” stands 3.03 log2 enrichment (interaction score); under “GGCUAGAACUAGUGGAUCCCCCGGCGCCCGGCGGCUCGAGCCCGGGUAAGUGUACAUAGUCUGCAUGCCGCCGGGCGCCAUGCCUGCAGGUCGACUCUAGAAAACAUG”, 1.59 log2 enrichment (interaction score).

The target of another experiment is PUM1 PUF domain R5-RFL (Homo sapiens, UniProt Q14671 828-1176, C1007R;R1008F;Q1011L). The experiment is described as above. Particulars: tags: N-Gal4 AD-HA kept; label: inside an RPR1-promoter hybrid RNA with tandem MS2 sites; ssRNA. Summed up:
as §1
In the case of “GGCUAGAACUAGUGGAUCCCCCGGCGCCCGGCGGCUCGAGCCCGGGUAAGUGUAAAUAGUCUGCAUGCCGCCGGGCGCCAUGCCUGCAGGUCGACUCUAGAAAACAUG”, the binding signal was 3.51 log2 enrichment (interaction score). “GGCUAGAACUAGUGGAUCCCCCGGCGCCCGGCGGCUCGAGCCCGGGUAAGUGUCAAUAGUCUGCAUGCCGCCGGGCGCCAUGCCUGCAGGUCGACUCUAGAAAACAUG”: the binding signal is 4.06 log2 enrichment (interaction score). On the same count and under the same terms, then “GGCUAGAACUAGUGGAUCCCCCGGCGCCCGGCGGCUCGAGCCCGGGUAAGUGUUAAUAGUCUGCAUGCCGCCGGGCGCCAUGCCUGCAGGUCGACUCUAGAAAACAUG”, with 4.97 log2 enrichment (interaction score).
